From PubChem BioAssay AID588405 (Sanford-Burnham Center for Chemical Genomics, 2011) come the findings set out here.

Out of some 360,000 compounds screened, about 6,200 (1.7%) were called active.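 Rule for the calls: active = inhibition of at least 50% at 20 µM; inactive = the rest.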 Only a selection was taken, and actives are over-represented in it overall.

This test in a line: inhibition of PEG-3 promoter activity – cell-based, HeLa, luciferase luminescence, primary screen (AID 588405). The settings on record: HeLa PEG-Prom luciferase reporter, overnight, at 20 µM, hits give high values.
One may read the inhibition as the drop in the measured response relative to a control, in per cent. On to `O=C(/C(=C/c1cccc(Cl)c1)c1nc2ccccc2[nH]1)c1ccccc1`, for which the inhibition is 109% (active).
The result for `Cc1nc(N=C(N)N)nc2c(C)cccc12` reads 20.3% (inactive); that for `O=C1NC(O)CCN1C1CC(O)C(CO)O1` (centres undefined), 15.2% (inactive).
In the case of `O=C(NCc1cccnc1)c1cc(C2CCCN(C(=O)C3CCCCC3)C2)on1` (centres undefined) it was 3.87% (inactive).
`COc1ccc(CNC(=O)C(c2ccc(O)cc2)N(Cc2ccco2)C(=O)c2snc(C(N)=O)c2N)cc1` (centres undefined): the inhibition is 56.7% (active).
Take `Cc1ccccc1NC(=S)N(CCCN1CCOCC1)Cc1cccs1`: the inhibition was -3.16% (inactive).
For `O=C(/C=C/[C@H]1O[C@@H](n2ccc(=O)[nH]c2=O)[C@H](O)[C@@H]1O)NCc1ccccn1`, the inhibition was 12.5% (inactive).
In the case of `O=C(Nc1ccc(Cl)cc1)c1csc([C@H]2C[C@H](O)[C@@H](CO)O2)n1` it was -232% (inactive); in that of `CNc1cncc(-c2cccc(C(=O)N3CCOCC3)c2)n1`, 2.98% (inactive).
On to `CCCCCCCCCCOC(=O)Cn1c(COc2ccc(C)cc2)[n+](C)c2ccccc21`, for which the inhibition was 116% (active).
In the case of `CC(=O)Nc1cnc(-c2ccc(O)cc2C)cn1`, the inhibition was -46.9% (inactive).
With `CCCc1ccc(C(O)c2ncc(-c3cccc(OC)c3)[nH]2)cc1` (centres undefined), the inhibition is -5.53% (inactive).
Take `CC(C)(C)OC(=O)C[C@H]1C/C=C\C[C@@H](CC(=O)N[C@H](CO)Cc2ccccc2)C(=O)NC[C@@H](c2ccccc2)OC1=O`: the inhibition is -1.52% (inactive).
Turning to `CCCc1cc(=O)n2[nH]c(C)c(-c3ccc(Cl)cc3)c2n1`, the inhibition is 61.5% (active).
In the case of `OC[C@@H]1CN(Cc2cccs2)C[C@H](n2cnc3c(Nc4ccccc4)ncnc32)O1` it was -9.51% (inactive); in that of `N#Cc1cccc(CN2CCC(=O)N([C@H](CO)c3ccccc3)CC2)c1`, -12.2% (inactive).
The result for `COCCCNC(=S)N(CCN(C)C)Cc1cc2cc3c(cc2[nH]c1=O)OCCO3` reads 2.51% (inactive); that for `COc1ccc(NC(=O)c2sc3nc(C)nc(N4CCN(c5ccccn5)CC4)c3c2C)c(OC)c1`, 30.7% (inactive); that for `CCCC(=O)N1CCC1(C)C(=O)NS(=O)(=O)c1ccc(Cl)cc1` (centres undefined), 3.54% (inactive).
`Cc1ccc(NC(=O)Nc2cc(-c3ccccc3)nn2C)cc1Cl`: the inhibition was 4.66% (inactive).
In the case of `CCOC1=C2CN(S(=O)(=O)c3ccc(C)cc3)[C@H](c3cccs3)C[C@H]2[C@H]2C(=O)N(c3ccccc3)C(=O)[C@H]2C1` it was -59.4% (inactive).
Take `O=C1NC(c2ccccc2)=NC1(Nc1ccccn1)C(F)(F)F` (centres undefined): the inhibition was -4.5% (inactive).
For the compound `CCc1nc2ccc(C(=O)Nc3cccc(OC)c3)cn2c1N(CCC(C)C)CCN(C)C`, the inhibition is -15.1% (inactive).
In the case of `O=C1c2ccccc2C2=Nc3ccccc3SC(c3ccccc3F)C12` (centres undefined) it was 50.8% (active).
The result for `CC(C)NC(=O)C1(C)CCCCN1Cc1cccc(C(F)(F)F)c1` (centres undefined) reads -13.2% (inactive).
The result for `CCc1ccc(CNC(=O)C2CC(=O)N(CCc3ccc(C)cc3)C2)cc1` (centres undefined) reads 7.77% (inactive); that for `COc1ccc(C(CCNCc2ccccc2F)c2ccc(F)cc2)cc1` (centres undefined), 17.7% (inactive); that for `CC(C)c1cccc(-c2csc(C(O)c3ccccc3)n2)c1` (centres undefined), -103% (inactive).
As for `CCOc1cc(N2CCOCC2)c(OCC)cc1NC(=O)COC(=O)[C@H](Cc1c[nH]c2ccccc12)NC(C)=O`, the inhibition is 22.9% (inactive).
In the case of `CCCCNc1c(-c2ccc(OC)c(Sc3ccc(OC)cc3)c2)nc2ccc(Cl)cn12` it was -44% (inactive); in that of `O=C(Nc1nnc([C@H]2C[C@H](O)[C@@H](CO)O2)s1)c1cccc(Cl)c1`, -8.3% (inactive).
In the case of `Cc1nc(Nc2ccc3c(c2)OCCO3)c2nnn(Cc3ccccc3Cl)c2n1`, the inhibition is 54.7% (active).
In the case of `COc1c(C)cc(C(=O)C2CCCN(S(=O)(=O)c3c(C)noc3C)C2)cc1C` (centres undefined) it was 34.8% (inactive); in that of `O=C(/C=C/c1ccc(F)cc1)NC(=S)NNC(=O)c1cccnc1`, 8.82% (inactive).
The result for `Cc1cc(Br)cn2c(Cc3ccsc3)c(-c3ccc(C#N)cc3)nc12` reads -3.22% (inactive); that for `CCc1ccc2c(c1)NC(=O)C2(C)Cc1ccc(OC(F)(F)F)cc1` (centres undefined), 32.7% (inactive); that for `O=C(COC(=O)C12CC3CC(CC(O)(C3)C1)C2)NC12CC3CC(CC(C3)C1)C2`, 9.7% (inactive).
`CC1(C(=O)NS(=O)(=O)c2ccc(C#N)cc2)CCN1C(=O)CC1CCCC1` (centres undefined): the inhibition was 11.7% (inactive).
With `Cc1ccccc1-c1n[nH]c(=S)n1/N=C/c1ccc(-c2ccccc2Br)o1`, the inhibition was 13.5% (inactive).
The result for `NC(N)=Nc1nc(-c2ccccc2)c2cc(Cl)ccc2n1` reads 108% (active); that for `COc1ccc(C2CC(c3ccccc3)=NN2C(=O)CSc2nccc(=O)[nH]2)cc1` (centres undefined), -109% (inactive); that for `CC1(C(=O)Nc2ccccc2Br)CCN1C(=O)CC1CC1` (centres undefined), 3.67% (inactive).
Consider `COc1ccc(-c2cc(C(=O)N(C)CC(=O)Nc3ccccc3Cl)c3ccccc3n2)cc1OC`, for which the inhibition is 43.6% (inactive).
In the case of `Cc1cc(=O)oc2cc(OCC(=O)Nc3nnc(C4CC4)s3)ccc12` it was 2.23% (inactive); in that of `C=C(C)Cn1c(N2CCCC2)nc2c1c(=O)[nH]c(=O)n2C`, -3.39% (inactive).
In the case of `OC[C@@H]1CN(C2CCCC2)C[C@H](n2cnc3c(NC4CCC4)ncnc32)O1` it was 4.02% (inactive); in that of `CCOC(=O)c1cc(-c2sc(NC(=O)c3ccccc3)nc2C)n(Cc2ccccc2)n1`, -5.67% (inactive); in that of `OC(CNCC1CCCO1)Cn1c2ccc(Br)cc2c2cc(Br)ccc21` (centres undefined), 104% (active).
The result for `C/C(CC1CC(C)(C)OC1=O)=N/Nc1nc(-c2ccccc2)cs1` (centres undefined) reads -108% (inactive); that for `CN(C)CCNC(=O)/C(=C/c1cccc([N+](=O)[O-])c1)NC(=O)c1ccccc1`, 7.34% (inactive); that for `Cc1ccc(/C=C(\C#N)C(=O)Nc2cccc3ncccc23)o1`, -27.1% (inactive).
With `NC(Cc1ccc(F)cc1)c1csc(Nc2nncc3ccccc23)n1` (centres undefined), the inhibition was 103% (active).
Turning to `Cc1ccc(CNC(=O)Nc2nnc([C@H]3C[C@H](O)[C@@H](CO)O3)s2)cc1`, the inhibition was -6.3% (inactive).
On to `Cc1cc(Br)cn2c(Cc3cccc(F)c3)c(-c3cccc(Br)c3)nc12`, for which the inhibition is 33.6% (inactive).
Turning to `CCCC[C@@H]1CN=C(N)N1CCc1cc(C(F)(F)F)cc(C(F)(F)F)c1`, the inhibition is 64.1% (active).
The result for `CC(C)CNC(=O)C1(C)CCCN1C(=O)CSc1ccccc1` (centres undefined) reads -0.74% (inactive); that for `CCCCC(=O)N(C)c1c(CC)nc2c(OCc3ccc(Cl)cc3Cl)cccn12`, 39% (inactive); that for `COc1cccc(NC(=O)CN(C)C(C)C(=O)Nc2ccc(C#N)cc2)c1` (centres undefined), 20% (inactive).
With `COCc1cc(=O)n2[nH]c(C)c(-c3ccccc3)c2n1`, the inhibition is 2.19% (inactive).
